{"source": "PubChem BioAssay (NCATS)", "key": {"SKOV3": {"tested_on": "SKOV3", "assay": "Primary qHTS to identify gynecologic anti-cancer compounds using libraries of approved drugs and bioactive compounds (AID 1345084); note: nearly all actives have a fitted effect of over 55% in size; note: potency is the fitted concentration of half-maximal effect", "conditions": "Gynecologic cancer cell panel viability, ATPlite luminescence, 48 h; series mostly up to 57.5 µM", "outline": "(§1)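 Measured: luminescence after ATPlite addition (15 min, RT). Exposure: 48 h, 37 C, 5% CO2.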"}, "Tov-21-G": {"tested_on": "Tov-21-G", "assay": "Primary qHTS to identify gynecologic anti-cancer compounds using libraries of approved drugs and bioactive compounds (AID 1345084)", "conditions": "Gynecologic cancer cell panel viability, ATPlite luminescence, 48 h; series mostly up to 57.5 µM", "outline": "as §1"}, "Tov112D": {"tested_on": "Tov112D", "assay": "Primary qHTS to identify gynecologic anti-cancer compounds using libraries of approved drugs and bioactive compounds (AID 1345084)", "conditions": "Gynecologic cancer cell panel viability, ATPlite luminescence, 48 h; series mostly up to 57.5 µM", "outline": "as §1"}, "[1]": {"assay": "qHTS assay to identify inhibitors of the type 1 interferon - major histocompatibility complex class I in skeletal muscle: Counter screen cell viability and HiBit confirmation (AID 1347412)", "conditions": "iHSKM muscle cells + IFN-b, HiBiT or CellTiter-Glo, 24 h; Viability; at 45.9 µM (top of the series)", "outline": "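CRISPR HLA-B*08:01-HiBit immortalized human myoblasts (C25cl48) stimulated with 4 ng/ml IFN-beta and compounds (12-point 1:3, top 46 uM final) for 24 h at 37 C. Duplicate plates read by HiBit lytic luminescence or CellTiter Glo ATP.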"}}, "note": "Records with an inconclusive call do not appear. A call without a number means that no potency is given here. Unmarked numbers belong to inactive results. Active and inactive are the calls of the source. Calls come from the whole dose curve; as a rule, active = well fitted curve in the direction sought with a large enough effect; inconclusive = small, poorly fitted or top-dose-only effect, or another doubt; inactive = no such curve, though single readings can be large; an effect the other way counts as inactive or inconclusive. Throughout, for activity change, negative = inhibition: nearly all actives have a fitted effect of over 60% in size."}
{"smiles": "CC1=C(C(=O)OC2CCCCC2)C(c2ccc([N+](=O)[O-])cc2)C2=C(CC(C)(C)CC2=O)N1", "note": "(configuration not stated)", "values": [{"measurement": "Potency", "setting": "SKOV3", "value": "inactive"}, {"measurement": "Potency", "setting": "Tov-21-G", "value": "inactive"}, {"measurement": "Potency", "setting": "Tov112D", "value": "inactive"}]}
{"smiles": "C=C[C@H](/C=C\\c1ccc(O)cc1)c1ccc(O)cc1", "values": [{"measurement": "Potency", "setting": "SKOV3", "value": "inactive"}, {"measurement": "Potency", "setting": "Tov-21-G", "value": "inactive"}, {"measurement": "Potency", "setting": "Tov112D", "value": "inactive"}]}
{"smiles": "O=c1[nH]c2ccc(C#CCN3CCC(Cc4ccccc4)CC3)cc2[nH]1", "values": [{"measurement": "Potency", "setting": "SKOV3", "value": "inactive"}, {"measurement": "Potency", "setting": "Tov-21-G", "value": "inactive"}, {"measurement": "Potency", "setting": "Tov112D", "value": "inactive"}]}
{"smiles": "CC1(CO)CC(O)[C@]2(C(=O)O)CCC34CC3(C=CC3[C@]5(C)C(CC[C@]34C)C(C)(CO)[C@@H](O)[C@H](O)[C@@H]5O)C2C1", "note": "(some centres not stated)", "values": [{"measurement": "Potency", "setting": "SKOV3", "value": "inactive"}, {"measurement": "Potency", "setting": "Tov-21-G", "value": "inactive"}, {"measurement": "Potency", "setting": "Tov112D", "value": "inactive"}]}
{"smiles": "CC#C[C@@H](CC(=O)O)c1ccc(OCc2cccc(-c3ccc(C(F)(F)F)cc3)c2)cc1", "values": [{"measurement": "Potency", "setting": "SKOV3", "value": "inactive"}, {"measurement": "Potency", "setting": "Tov-21-G", "value": "inactive"}, {"measurement": "Potency", "setting": "Tov112D", "value": "inactive"}]}
{"smiles": "CC(C)C[C@H](C(=O)O)c1cc(-c2ccc(C(F)(F)F)cc2)cc(-c2ccc(C(F)(F)F)cc2)c1", "values": [{"measurement": "Potency", "setting": "SKOV3", "value": "inactive"}, {"measurement": "Potency", "setting": "Tov-21-G", "value": "inactive"}, {"measurement": "Potency", "setting": "Tov112D", "value": "inactive"}]}
{"smiles": "CN1CCN(c2ccc(Nc3cc(-c4cccc(-n5ccc6cc(C7CC7)cc(F)c6c5=O)c4CO)cn(C)c3=O)nc2)CC1", "values": [{"measurement": "Potency", "setting": "SKOV3", "value": "inactive"}, {"measurement": "Potency", "setting": "Tov-21-G", "value": "inactive"}, {"measurement": "Potency", "setting": "Tov112D", "value": "inactive"}]}
{"smiles": "C/C=C(\\C)C(=O)O[C@H]1C=CC(=O)O[C@H]1/C=C/[C@@H](O)[C@H](C)O", "values": [{"measurement": "Potency", "setting": "SKOV3", "value": "inactive"}, {"measurement": "Potency", "setting": "Tov112D", "value": "inactive"}]}
{"smiles": "Cc1[nH]c(/C=C2\\C(=O)Nc3ccc(F)cc32)c(C)c1C(=O)NCCN1CCCC1", "values": [{"measurement": "Potency", "setting": "SKOV3", "value": "15.8 µM (active)"}, {"measurement": "Potency", "setting": "Tov112D", "value": "inactive"}, {"measurement": "activity change, negative = inhibition", "setting": "[1]", "value": -1.6, "unit": "%"}]}
{"smiles": "CC(=O)O[C@@H]1[C@@H](OC(C)=O)[C@H](C)O[C@@H](O[C@H]2[C@@H]3C=CO[C@@H](O[C@@H]4O[C@H](CO)[C@@H](O)[C@H](O)[C@H]4O)[C@@H]3[C@@]3(CO)O[C@@H]23)[C@@H]1OC(=O)/C=C/c1ccccc1", "values": [{"measurement": "Potency", "setting": "SKOV3", "value": "inactive"}, {"measurement": "Potency", "setting": "Tov112D", "value": "inactive"}]}
{"smiles": "CC(=O)c1c(C)cc2cccc(O)c2c1O[C@@H]1O[C@H](CO)[C@@H](O)[C@H](O)[C@H]1O", "values": [{"measurement": "Potency", "setting": "SKOV3", "value": "inactive"}, {"measurement": "Potency", "setting": "Tov112D", "value": "inactive"}]}
{"smiles": "CC(=O)O[C@@H]1[C@H](O[C@@H]2O[C@@H](CO)[C@H](O)[C@H]2O)[C@@H](O[C@@H]2O[C@@H](C)[C@H](O[C@@H]3OC[C@@H](O)[C@H](O)[C@H]3O)[C@@H](O)[C@H]2O)[C@H](OC(=O)[C@]23CCC(C)(C)C[C@H]2C2=CCC4[C@@]5(C)CC[C@H](O[C@@H]6O[C@H](C(=O)O)[C@@H](O)[C@H](O)[C@H]6O[C@@H]6O[C@H](CO)[C@H](O)[C@H](O)[C@H]6O)[C@@](C)(C=O)C5CC[C@@]4(C)[C@]2(C)C[C@H]3O)O[C@@H]1C", "note": "(some centres not stated)", "values": [{"measurement": "activity change, negative = cytotoxicity", "setting": "SKOV3", "value": "8.44% [at 6.55 µM]"}, {"measurement": "activity change, negative = cytotoxicity", "setting": "Tov112D", "value": "-3.22% [at 6.55 µM]"}]}
{"smiles": "C/C(=C\\Cc1c(O)c(Cl)c(C)c(C=O)c1O)CC/C=C(\\C)[C@H]1CC(=O)C(C)(C)O1", "values": [{"measurement": "Potency", "setting": "SKOV3", "value": "inactive"}, {"measurement": "Potency", "setting": "Tov112D", "value": "inactive"}]}
{"smiles": "CC(C)(C)c1ccc2c(c1)CC[C@H]2NC(=O)Nc1cccc2[nH]ncc12", "values": [{"measurement": "Potency", "setting": "SKOV3", "value": "inactive"}, {"measurement": "Potency", "setting": "Tov-21-G", "value": "inactive"}, {"measurement": "Potency", "setting": "Tov112D", "value": "inactive"}]}
